Data from the supplement of paper PMC13380429.

Test system: Vero E6 infected with SARS-CoV-2
Assay: inhibition of SARS-CoV-2 cytopathic effect; higher = more antiviral protection, active = above 15
Settings: 48 h

Measured: inhibition of SARS-CoV-2 cytopathic effect

NC(=O)NCCN1CCN(c2cccc(C(F)(F)F)c2)CC1 [fluprazine]
inactive: 1 nM 1.46% | 8.33 nM 1.13% | 100 nM -1.67% | 833.33 nM -1.94% | 10000 nM -2.06%

N=C(N)NC(=O)Cc1c(Cl)cccc1Cl [guanfacine]
inactive: 1 nM 3.14% | 8.33 nM 4.91% | 100 nM -3.11% | 833.33 nM 1.89% | 10000 nM -0.42%

OCc1cccnc1 [nicotinyl-alcohol-tartrate]
inactive: 1 nM -0.34% | 8.33 nM -0.51% | 100 nM -0.17% | 833.33 nM 0.73% | 10000 nM -0.73%

C=C1/C(=C\C=C2/CCC[C@]3(C)[C@@H]([C@H](C)OCCC(C)(C)O)CC[C@@H]23)C[C@@H](O)C[C@@H]1O [maxacalcitol]
inactive: 1 nM 1.71% | 8.33 nM 0.65% | 100 nM -1.77% | 833.33 nM 0.61% | 10000 nM -0.56%

CCc1[nH]c(=O)[nH]c1C(=O)c1ccncc1 [piroximone]
inactive: 1 nM -0.93% | 8.33 nM 5% | 100 nM 3.91% | 833.33 nM 3.62% | 10000 nM -1.11%

O=c1cc(-c2ccc(O)cc2)oc2cc(O)cc(O)c12 [apigenin]
inactive: 1 nM -2.83% | 8.33 nM -3.34% | 100 nM -1.73% | 833.33 nM 0.85% | 10000 nM 6.4%

C1CCC(NC2CCCCC2)CC1 [dicyclohexylamine]
inactive: 1 nM 2.51% | 8.33 nM 6.58% | 100 nM 13.2% | 833.33 nM 0.43% | 10000 nM -2.8%

NC(=O)c1cnc2[nH]ccc2c1N[C@@H]1[C@@H]2CC3C[C@H]1C[C@@](O)(C3)C2
inactive: 1 nM -1.55% | 8.33 nM -1.31% | 100 nM -1.46% | 833.33 nM -0.12% | 10000 nM -1.65%

OC(CCCN1CCN(c2ncc(F)cn2)CC1)c1ccc(F)cc1 (stereo not given)
inactive: 1 nM -3.3% | 8.33 nM -0.94% | 100 nM 3.34% | 833.33 nM 4.34% | 10000 nM 0.33%

COc1cccc(C=NCCN=Cc2cccc(OC)c2[O-])c1[O-].[Cl-].[Mn+3]
inactive: 1 nM 2.33% | 8.33 nM 1.86% | 100 nM 0.89% | 833.33 nM 1.11% | 10000 nM 14.1%

CC(=O)Nc1ccc(CC(=O)O)cc1 [actarit]
inactive: 1 nM 1.96% | 8.33 nM -0.52% | 100 nM 0.35% | 833.33 nM -0.15% | 10000 nM -0.41%

COc1cc(OC)c(C(=O)CCCCN2CCC3(CC2)NC(=O)NC3=O)cc1NS(=O)(=O)c1ccc(C(F)(F)F)cc1
inactive: 1 nM 0.4% | 8.33 nM 0.2% | 100 nM -0.19% | 833.33 nM 0.81% | 10000 nM 0.94%

CN1C/C=C/CCOc2cccc(c2)-c2ccnc(n2)Nc2cccc(c2)C1
inactive: 1 nM 5.51% | 8.33 nM 0.11% | 100 nM 0.3% | 833.33 nM -10.7% | 10000 nM -9.98%

COC(=O)[C@H]1[C@H]2C[C@@H]3c4[nH]c5cc(OC)ccc5c4CCN3C[C@H]2C[C@@H](OC(=O)c2cc(OC)c(OC)c(OC)c2)[C@@H]1OC [reserpine]
inactive: 1 nM 1.33% | 8.33 nM 3.05% | 100 nM 0.71% | 833.33 nM 3.56% | 10000 nM 7.95%

Fc1ccc(C(c2ccc(F)cc2)N2CCN(C/C=C/c3ccccc3)CC2)cc1 [flunarizine]
inactive: 1 nM -1.77% | 8.33 nM -0.01% | 100 nM -1.97% | 833.33 nM -2.17% | 10000 nM -3.88%

Cc1cccc(/C=C/c2ccccc2)n1
inactive: 1 nM 3.85% | 8.33 nM -0.34% | 100 nM -0.78% | 833.33 nM -1.72% | 10000 nM -2.74%

C=CCNc1ncnc2ccc(Br)cc12
inactive: 1 nM 2.47% | 8.33 nM 5.36% | 100 nM 4.33% | 833.33 nM 0.12% | 10000 nM 0.96%

O=C(Nc1ccc(Cl)cc1)Nc1ccc(Cl)c(Cl)c1 [triclocarban]
inactive: 1 nM -2.22% | 8.33 nM -0.87% | 100 nM 0.35% | 833.33 nM -1.44% | 10000 nM -0.6%

C=C1/C(=C\C=C2/CCC[C@]3(C)[C@@H]([C@H](C)/C=C/C=C/C(O)(CC)CC)CC[C@@H]23)C[C@@H](O)C[C@@H]1O [seocalcitol]
inactive: 1 nM -3.06% | 8.33 nM -2.2% | 100 nM -0.09% | 833.33 nM 1.95% | 10000 nM 1.01%

CN1C(C)(C)CCCC1(C)C [pempidine]
inactive: 1 nM -2.83% | 8.33 nM -0.7% | 100 nM -4.34% | 833.33 nM -1.68% | 10000 nM -2.1%

C[N+]1(C)[C@@H]2C[C@@H](OC(=O)[C@H](CO)c3ccccc3)C[C@H]1[C@@H]1O[C@@H]12 [methscopolamine]
inactive: 1 nM -1.29% | 8.33 nM -0.27% | 100 nM 1.56% | 833.33 nM 0.62% | 10000 nM 1.83%

O=C(O)C(=O)O.[NH-][C@@H]1CCCC[C@H]1[NH-].[Pt+2] [oxaliplatin]
inactive: 1 nM 1.5% | 8.33 nM 1.96% | 100 nM 10.3% | 833.33 nM -2.36% | 10000 nM 1%

C=C(CC)C(=O)c1ccc(OCC(=O)O)c(Cl)c1Cl [etacrynic-acid]
inactive: 1 nM 1.1% | 8.33 nM 2.25% | 100 nM 2.32% | 833.33 nM 4.17% | 10000 nM -6.97%

CC(C)C[C@@H](NC(=O)[C@H](C)NC(=O)CNC(=O)[C@@H](NC=O)C(C)C)C(=O)N[C@@H](C)C(=O)N[C@@H](C(=O)N[C@H](C(=O)N[C@@H](C(=O)N[C@@H](Cc1c[nH]c2ccccc12)C(=O)N[C@H](CC(C)C)C(=O)N[C@@H](Cc1c[nH]c2ccccc12)C(=O)N[C@H](CC(C)C)C(=O)N[C@@H](Cc1c[nH]c2ccccc12)C(=O)N[C@H](CC(C)C)C(=O)N[C@@H](Cc1c[nH]c2ccccc12)C(=O)NCCO)C(C)C)C(C)C)C(C)C [gramicidin]
inactive: 1 nM 0.05% | 8.33 nM 0.15% | 100 nM 0.36% | 833.33 nM -1.18% | 10000 nM 2.22%

CCCn1c(=O)c(C)cn2nc(N)nc12
inactive: 1 nM 3.43% | 8.33 nM 2.31% | 100 nM -0.1% | 833.33 nM 2.28% | 10000 nM -2.15%

COc1c(O)cc2c(c1O)[C@@H]1O[C@H](CO)[C@@H](O)[C@H](O)[C@H]1OC2=O [bergenin]
inactive: 1 nM -3.29% | 8.33 nM -2.26% | 100 nM -0.14% | 833.33 nM 0.39% | 10000 nM -1.22%

Nc1[nH]cnc2ncnc1-2 [adenine]
inactive: 1 nM 1.26% | 8.33 nM 0.3% | 100 nM 3.06% | 833.33 nM 6.45% | 10000 nM 3.2%

Cc1cccc(Cc2c[nH]cn2)c1C [detomidine]
inactive: 1 nM -2.36% | 8.33 nM -0.01% | 100 nM 1.67% | 833.33 nM -2.3% | 10000 nM 2.25%

Nc1nc2c(ccc3ccccc32)s1
inactive: 1 nM -0.98% | 8.33 nM -0.18% | 100 nM -1.85% | 833.33 nM -0.09% | 10000 nM -1.09%

C/N=C(/NC#N)NCCSCc1csc(NC(=N)N)n1 [tiotidine]
inactive: 1 nM -3.61% | 8.33 nM -1.47% | 100 nM -1.51% | 833.33 nM -3.05% | 10000 nM -1.02%

c1ccc2sc(N3CCN(Cc4ccc5c(c4)OCO5)CC3)nc2c1 [2-[1-(4-piperonyl)piperazinyl]benzothiazole]
inactive: 1 nM -3.54% | 8.33 nM -1.04% | 100 nM -3.92% | 833.33 nM -3.68% | 10000 nM -2.73%

CC[N+](CC)(CC)CCC(O)(c1ccccc1)C1CCCCC1 (stereo not given) [tridihexethyl]
inactive: 1 nM -1.22% | 8.33 nM -1.31% | 100 nM -0.23% | 833.33 nM -1.37% | 10000 nM -1.87%

CC(COc1ccccc1Cc1ccccc1)N1CCCCC1 (stereo not given) [benproperine]
inactive: 1 nM -1.82% | 8.33 nM 0.63% | 100 nM -0.71% | 833.33 nM -3.69% | 10000 nM -3.54%

Nc1nc(=O)c2c([nH]1)NCC(CNc1ccc(C(=O)N[C@@H](CCC(=O)O)C(=O)O)cc1)N2C=O (stereo not given in full) [leucovorin]
inactive: 1 nM -3.4% | 8.33 nM -3.52% | 100 nM -0.89% | 833.33 nM 1.42% | 10000 nM -0.745%

O=C1[C@H]2CCCC[C@H]2C(=O)N1CCCCN1CCN(c2nsc3ccccc23)CC1 [perospirone]
inactive: 1 nM -1.38% | 8.33 nM 3.93% | 100 nM 3.52% | 833.33 nM 3.58% | 10000 nM -1.69%

CS(=O)(=O)Nc1ccc([N+](=O)[O-])cc1Oc1ccccc1 [nimesulide]
inactive: 1 nM 0.43% | 8.33 nM -0.72% | 100 nM 1.12% | 833.33 nM 2.18% | 10000 nM 2.92%

C[C@H](CCC(=O)NCCS(=O)(=O)O)[C@H]1CC[C@H]2[C@@H]3[C@H](O)C[C@@H]4C[C@H](O)CC[C@]4(C)[C@H]3C[C@H](O)[C@]12C [taurocholate]
inactive: 1 nM -8.93% | 8.33 nM -4.1% | 100 nM -6.72% | 833.33 nM -7.82% | 10000 nM -8.38%

N=C(N)NC(=O)c1cnn(-c2cccc3ncccc23)c1C1CC1 [zoniporide]
inactive: 1 nM -0.05% | 8.33 nM 3.39% | 100 nM 1.14% | 833.33 nM 3.55% | 10000 nM -1.51%
